Data on 7 compounds can be found in ChEMBL document CHEMBL1961873, “Compounds: GSK PKIS; Assays: Nanosyn kinase panel” (2012).

For experiment [1], the system named is Proto-oncogene tyrosine-protein kinase receptor Ret (Homo sapiens), P07949 [Y791F]. The conditions noted are these: at 1 µM.
Experiment [2] deals with Macrophage-stimulating protein receptor (Homo sapiens) (UniProt Q04912). Particulars: at 0.1 µM.
For experiment [3] the target is unchanged. The conditions noted are these: at 1 µM.
Experiment [4] has as its target Proto-oncogene tyrosine-protein kinase ROS (Homo sapiens) (UniProt P08922). The conditions noted are these: at 0.1 µM.
The target is the same in experiment [5]. The conditions noted are these: at 1 µM.
In experiment [6] the target is Proto-oncogene tyrosine-protein kinase Src (Homo sapiens) (UniProt P12931). The conditions noted are these: at 0.1 µM.
Chain of Proto-oncogene tyrosine-protein kinase Src (Homo sapiens) (P12931 2-536 limits assumed): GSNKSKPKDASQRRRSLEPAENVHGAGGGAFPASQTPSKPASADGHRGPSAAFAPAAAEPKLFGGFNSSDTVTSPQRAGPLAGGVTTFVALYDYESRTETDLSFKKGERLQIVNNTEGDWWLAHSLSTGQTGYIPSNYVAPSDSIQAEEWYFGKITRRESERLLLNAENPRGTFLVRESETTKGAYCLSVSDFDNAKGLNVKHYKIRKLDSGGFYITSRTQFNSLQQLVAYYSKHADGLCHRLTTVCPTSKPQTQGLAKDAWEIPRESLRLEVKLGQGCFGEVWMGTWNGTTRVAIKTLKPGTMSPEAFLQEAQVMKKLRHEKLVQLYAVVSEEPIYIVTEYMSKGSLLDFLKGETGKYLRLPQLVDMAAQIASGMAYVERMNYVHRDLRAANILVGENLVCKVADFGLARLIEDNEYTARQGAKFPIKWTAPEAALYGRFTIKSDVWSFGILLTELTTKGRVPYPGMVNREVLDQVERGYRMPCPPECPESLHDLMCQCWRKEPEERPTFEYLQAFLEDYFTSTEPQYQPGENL
Experiment [7] has the same target. Particulars: at 1 µM.
Experiment [8] concerns the target Tyrosine-protein kinase Srms (Homo sapiens) (UniProt Q9H3Y6). Particulars: at 0.1 µM.
For experiment [9] the target is unchanged. The conditions noted are these: at 1 µM.
For experiment [10], the target named is Tyrosine-protein kinase SYK (Homo sapiens) (UniProt P43405). Particulars: at 0.1 µM.
The target is the same in experiment [11]. The conditions noted are these: at 1 µM.
The target in experiment [12] is T1, Tyrosine-protein kinase Tec (Homo sapiens) (UniProt P42680).
T1 sequence (whole entry): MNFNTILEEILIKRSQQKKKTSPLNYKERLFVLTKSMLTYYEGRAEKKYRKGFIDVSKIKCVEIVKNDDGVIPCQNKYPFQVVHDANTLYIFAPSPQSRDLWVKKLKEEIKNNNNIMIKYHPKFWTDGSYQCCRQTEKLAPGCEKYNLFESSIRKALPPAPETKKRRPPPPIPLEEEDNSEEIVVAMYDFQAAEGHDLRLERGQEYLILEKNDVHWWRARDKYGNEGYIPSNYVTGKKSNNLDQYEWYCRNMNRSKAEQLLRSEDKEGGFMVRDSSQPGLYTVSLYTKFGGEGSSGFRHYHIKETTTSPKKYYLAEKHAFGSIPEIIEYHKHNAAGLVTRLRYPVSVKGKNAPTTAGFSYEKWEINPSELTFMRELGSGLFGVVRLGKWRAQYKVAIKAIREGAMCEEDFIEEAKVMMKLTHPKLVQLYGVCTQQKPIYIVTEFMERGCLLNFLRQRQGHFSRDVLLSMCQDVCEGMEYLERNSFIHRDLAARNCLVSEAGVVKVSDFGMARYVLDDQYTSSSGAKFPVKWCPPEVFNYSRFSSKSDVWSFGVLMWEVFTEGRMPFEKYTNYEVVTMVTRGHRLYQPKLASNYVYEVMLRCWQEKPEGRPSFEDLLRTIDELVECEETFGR
Particulars: at 0.1 µM.

Experiment [13] addresses T1, Tyrosine-protein kinase Tec (Homo sapiens). Particulars: at 1 µM.
The target in experiment [14] is Angiopoietin-1 receptor (Homo sapiens) (UniProt Q02763). The conditions noted are these: at 0.1 µM.
Chain of Angiopoietin-1 receptor (Homo sapiens) (Q02763 whole entry): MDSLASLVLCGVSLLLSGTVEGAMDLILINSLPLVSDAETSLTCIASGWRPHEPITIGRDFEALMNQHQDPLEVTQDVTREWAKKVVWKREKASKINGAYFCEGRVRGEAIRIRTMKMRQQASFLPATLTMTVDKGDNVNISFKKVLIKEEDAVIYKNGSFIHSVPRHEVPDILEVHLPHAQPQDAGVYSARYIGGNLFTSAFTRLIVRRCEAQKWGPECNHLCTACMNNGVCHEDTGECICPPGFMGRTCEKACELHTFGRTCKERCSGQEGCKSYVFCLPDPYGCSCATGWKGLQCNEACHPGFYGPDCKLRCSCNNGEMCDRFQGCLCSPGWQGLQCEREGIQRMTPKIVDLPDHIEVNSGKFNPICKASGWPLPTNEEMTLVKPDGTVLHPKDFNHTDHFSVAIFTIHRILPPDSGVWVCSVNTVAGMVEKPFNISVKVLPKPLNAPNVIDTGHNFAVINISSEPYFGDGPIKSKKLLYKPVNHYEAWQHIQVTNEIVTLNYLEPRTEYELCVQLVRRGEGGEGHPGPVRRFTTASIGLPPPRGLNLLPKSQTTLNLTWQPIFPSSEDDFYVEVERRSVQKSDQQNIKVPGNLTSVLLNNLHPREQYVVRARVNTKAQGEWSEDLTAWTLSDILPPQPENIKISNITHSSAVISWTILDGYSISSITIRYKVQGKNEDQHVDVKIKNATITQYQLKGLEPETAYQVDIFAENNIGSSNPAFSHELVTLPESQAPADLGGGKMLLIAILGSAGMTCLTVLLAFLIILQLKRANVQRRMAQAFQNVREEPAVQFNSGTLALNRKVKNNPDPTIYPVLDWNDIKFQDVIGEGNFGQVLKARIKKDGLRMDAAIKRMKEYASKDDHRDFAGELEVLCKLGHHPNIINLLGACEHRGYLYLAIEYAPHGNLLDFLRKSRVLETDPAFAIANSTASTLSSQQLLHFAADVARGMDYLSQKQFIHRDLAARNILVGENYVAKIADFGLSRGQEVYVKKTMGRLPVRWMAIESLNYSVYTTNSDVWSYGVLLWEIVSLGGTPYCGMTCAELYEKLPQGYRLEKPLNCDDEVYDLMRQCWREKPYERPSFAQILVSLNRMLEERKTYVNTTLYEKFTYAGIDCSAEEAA
For experiment [15] the target is unchanged. The conditions noted are these: at 1 µM.
For experiment [16], the target named is T2, Non-receptor tyrosine-protein kinase TNK1 (Homo sapiens) (UniProt Q13470).
T2 sequence (whole entry): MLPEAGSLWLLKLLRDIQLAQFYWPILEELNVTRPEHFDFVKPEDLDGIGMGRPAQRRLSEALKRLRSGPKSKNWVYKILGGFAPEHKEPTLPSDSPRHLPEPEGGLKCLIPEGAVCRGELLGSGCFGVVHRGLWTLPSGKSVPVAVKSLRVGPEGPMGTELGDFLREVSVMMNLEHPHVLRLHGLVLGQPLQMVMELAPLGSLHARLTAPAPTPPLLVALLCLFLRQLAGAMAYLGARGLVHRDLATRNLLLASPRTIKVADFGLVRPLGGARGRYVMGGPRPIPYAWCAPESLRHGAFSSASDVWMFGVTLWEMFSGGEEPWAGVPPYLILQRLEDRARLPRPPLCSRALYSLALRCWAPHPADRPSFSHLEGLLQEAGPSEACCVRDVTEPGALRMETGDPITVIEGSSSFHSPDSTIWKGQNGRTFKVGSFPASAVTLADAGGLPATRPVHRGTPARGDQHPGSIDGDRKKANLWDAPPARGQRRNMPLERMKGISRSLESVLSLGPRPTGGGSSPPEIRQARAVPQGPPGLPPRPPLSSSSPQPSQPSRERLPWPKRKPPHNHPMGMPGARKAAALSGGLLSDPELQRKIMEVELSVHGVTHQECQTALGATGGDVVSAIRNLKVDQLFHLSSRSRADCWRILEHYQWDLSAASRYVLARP
The conditions noted are these: at 0.1 µM.

Experiment [17] concerns the target T2, Non-receptor tyrosine-protein kinase TNK1 (Homo sapiens). The conditions noted are these: at 1 µM.
The target of experiment [18] is Activated CDC42 kinase 1 (Homo sapiens) (UniProt Q07912). The conditions noted are these: at 0.1 µM.
Chain of Activated CDC42 kinase 1 (Homo sapiens) (Q07912 whole entry, looked up): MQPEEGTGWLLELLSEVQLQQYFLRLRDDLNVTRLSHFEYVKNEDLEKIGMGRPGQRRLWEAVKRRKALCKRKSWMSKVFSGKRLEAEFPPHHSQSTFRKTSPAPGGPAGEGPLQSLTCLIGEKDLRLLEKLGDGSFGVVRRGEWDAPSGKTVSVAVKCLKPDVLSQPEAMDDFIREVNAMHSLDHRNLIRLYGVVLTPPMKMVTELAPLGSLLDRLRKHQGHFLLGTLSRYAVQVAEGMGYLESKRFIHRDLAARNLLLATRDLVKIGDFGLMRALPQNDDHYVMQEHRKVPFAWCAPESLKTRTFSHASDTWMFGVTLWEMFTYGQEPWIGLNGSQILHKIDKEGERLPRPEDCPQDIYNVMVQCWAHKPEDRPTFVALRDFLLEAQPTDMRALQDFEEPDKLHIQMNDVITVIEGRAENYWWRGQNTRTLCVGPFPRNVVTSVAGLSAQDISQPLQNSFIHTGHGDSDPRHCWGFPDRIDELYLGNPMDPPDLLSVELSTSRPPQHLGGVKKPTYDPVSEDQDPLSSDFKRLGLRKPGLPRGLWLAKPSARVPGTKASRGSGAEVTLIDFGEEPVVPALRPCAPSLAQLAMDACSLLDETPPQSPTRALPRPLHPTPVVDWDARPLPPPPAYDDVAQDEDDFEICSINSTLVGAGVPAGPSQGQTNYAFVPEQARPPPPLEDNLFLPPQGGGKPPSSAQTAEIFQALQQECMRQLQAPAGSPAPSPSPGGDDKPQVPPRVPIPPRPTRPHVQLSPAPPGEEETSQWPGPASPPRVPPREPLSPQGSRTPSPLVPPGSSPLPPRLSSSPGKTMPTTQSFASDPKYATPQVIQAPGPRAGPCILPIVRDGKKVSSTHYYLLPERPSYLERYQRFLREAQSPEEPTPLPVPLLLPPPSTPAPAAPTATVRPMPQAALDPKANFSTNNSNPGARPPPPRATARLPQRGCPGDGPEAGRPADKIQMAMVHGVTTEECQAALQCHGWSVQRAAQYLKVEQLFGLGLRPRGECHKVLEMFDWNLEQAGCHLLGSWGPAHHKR
For experiment [19] the target is unchanged. Particulars: at 1 µM.
For experiment [20], the target named is High affinity nerve growth factor receptor (Homo sapiens) (UniProt P04629). Particulars: at 0.1 µM.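 Also: each value is a mean of replicate percent inhibition readings against TRKA kinase.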
Chain of High affinity nerve growth factor receptor (Homo sapiens) (P04629 33-796 limits assumed): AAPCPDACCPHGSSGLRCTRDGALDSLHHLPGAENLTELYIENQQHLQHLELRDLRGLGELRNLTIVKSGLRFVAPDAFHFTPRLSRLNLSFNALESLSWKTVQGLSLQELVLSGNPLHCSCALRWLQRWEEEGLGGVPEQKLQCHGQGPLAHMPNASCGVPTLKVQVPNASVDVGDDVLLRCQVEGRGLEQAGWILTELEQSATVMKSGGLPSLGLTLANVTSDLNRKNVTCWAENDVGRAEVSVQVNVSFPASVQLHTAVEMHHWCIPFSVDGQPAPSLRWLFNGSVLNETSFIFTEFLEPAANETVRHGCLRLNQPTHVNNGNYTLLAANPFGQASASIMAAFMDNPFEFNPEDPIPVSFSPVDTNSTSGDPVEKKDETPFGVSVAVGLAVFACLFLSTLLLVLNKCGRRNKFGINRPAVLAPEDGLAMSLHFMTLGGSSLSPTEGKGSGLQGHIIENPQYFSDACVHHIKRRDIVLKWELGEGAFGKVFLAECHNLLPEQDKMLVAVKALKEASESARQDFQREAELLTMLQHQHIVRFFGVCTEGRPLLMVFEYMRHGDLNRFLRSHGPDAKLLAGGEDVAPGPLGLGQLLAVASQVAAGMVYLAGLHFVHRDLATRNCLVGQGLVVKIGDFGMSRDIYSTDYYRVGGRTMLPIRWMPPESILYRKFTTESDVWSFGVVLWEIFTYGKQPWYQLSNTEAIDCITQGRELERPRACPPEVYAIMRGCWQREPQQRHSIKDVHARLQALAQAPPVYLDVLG

Chain of Tyrosine-protein kinase Srms (Homo sapiens) (Q9H3Y6 whole entry): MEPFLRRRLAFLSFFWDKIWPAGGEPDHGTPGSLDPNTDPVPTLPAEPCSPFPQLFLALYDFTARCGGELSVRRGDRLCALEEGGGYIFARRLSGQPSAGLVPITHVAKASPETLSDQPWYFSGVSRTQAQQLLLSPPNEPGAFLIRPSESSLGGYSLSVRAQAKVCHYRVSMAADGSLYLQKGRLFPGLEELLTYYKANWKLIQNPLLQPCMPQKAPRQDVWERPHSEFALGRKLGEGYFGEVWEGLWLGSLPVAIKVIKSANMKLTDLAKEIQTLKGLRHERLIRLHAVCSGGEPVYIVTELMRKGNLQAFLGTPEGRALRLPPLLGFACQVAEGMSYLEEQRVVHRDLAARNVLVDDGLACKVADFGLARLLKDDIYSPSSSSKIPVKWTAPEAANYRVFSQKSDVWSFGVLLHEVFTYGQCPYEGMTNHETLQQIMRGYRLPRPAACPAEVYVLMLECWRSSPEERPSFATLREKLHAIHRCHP
Chain of Proto-oncogene tyrosine-protein kinase receptor Ret (Homo sapiens), P07949 [Y791F] (P07949 whole entry Y791F): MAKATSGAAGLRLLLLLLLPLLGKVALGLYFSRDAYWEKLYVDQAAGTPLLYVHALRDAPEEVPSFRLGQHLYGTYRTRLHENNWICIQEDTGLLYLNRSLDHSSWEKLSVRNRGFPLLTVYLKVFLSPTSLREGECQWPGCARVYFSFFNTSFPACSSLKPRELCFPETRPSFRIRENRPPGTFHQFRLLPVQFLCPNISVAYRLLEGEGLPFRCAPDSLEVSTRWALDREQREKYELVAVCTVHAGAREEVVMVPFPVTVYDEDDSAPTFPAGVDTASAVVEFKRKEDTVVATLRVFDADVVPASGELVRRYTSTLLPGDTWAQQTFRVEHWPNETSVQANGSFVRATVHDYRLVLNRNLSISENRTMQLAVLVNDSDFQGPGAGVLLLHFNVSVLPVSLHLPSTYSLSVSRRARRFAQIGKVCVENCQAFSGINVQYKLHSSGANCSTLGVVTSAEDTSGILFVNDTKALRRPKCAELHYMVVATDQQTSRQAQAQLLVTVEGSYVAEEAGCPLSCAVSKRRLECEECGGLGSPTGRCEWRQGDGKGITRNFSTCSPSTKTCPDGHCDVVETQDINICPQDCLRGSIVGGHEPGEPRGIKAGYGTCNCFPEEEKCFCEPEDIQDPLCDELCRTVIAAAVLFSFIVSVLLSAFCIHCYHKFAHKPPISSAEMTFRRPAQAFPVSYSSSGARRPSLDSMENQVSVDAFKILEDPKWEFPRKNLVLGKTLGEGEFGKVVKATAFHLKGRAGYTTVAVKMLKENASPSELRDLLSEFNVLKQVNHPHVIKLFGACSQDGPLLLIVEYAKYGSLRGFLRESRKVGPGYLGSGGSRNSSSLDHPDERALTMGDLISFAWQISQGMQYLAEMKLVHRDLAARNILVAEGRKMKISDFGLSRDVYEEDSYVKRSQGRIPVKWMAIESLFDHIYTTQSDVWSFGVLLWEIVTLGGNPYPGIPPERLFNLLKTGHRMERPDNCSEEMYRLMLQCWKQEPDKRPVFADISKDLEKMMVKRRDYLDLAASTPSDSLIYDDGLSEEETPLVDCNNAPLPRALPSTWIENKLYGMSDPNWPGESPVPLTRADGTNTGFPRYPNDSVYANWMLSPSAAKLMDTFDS

Consider `Fc1ccc(-c2nc3n(c2-c2ccncc2)CCS3)cc1`, for which the inhibition in experiment [1] is 9.79%; in experiment [2] it was -2.87%; in [3] it was 6.64%; in experiment [4], 7.49%; in experiment [5], 6.54%; in experiment [6] it was 3.03%. In addition, the inhibition is 8.62% in [7]; -2.19% in [8]; -4.01% in experiment [9]; -6.2% in [10]; 2.02% in experiment [11]; 0.9% in experiment [12]. In addition, the inhibition is 2.31% in experiment [13]; 3.17% in experiment [14]; 5.76% in [15]; 1.24% in experiment [16]; -1.81% in experiment [17]; 0.78% in experiment [18]. Further, the inhibition in experiment [19] was found to be 0.1%; in experiment [20], 2.38%.

With `C[C@@H](Oc1cc(-n2cnc3ccc(OCC4CCN(C)CC4)cc32)sc1C(N)=O)c1ccccc1Cl`, the inhibition amounted to 20.1% in experiment [1]; 0.85% in [2]; 13.1% in experiment [3]; 10.2% in experiment [4]; 21.6% in experiment [5]; 11.9% in experiment [6]. For the same compound, the inhibition was 33.2% in [7]; -3.18% in experiment [8]; -0.97% in [9]; -0.18% in [10]; 2.34% in [11]; 6.45% in experiment [12]. The inhibition in [13] is 6.29%; in experiment [14], 4.83%; in [15], 19.8%; in experiment [16], 7.13%; in experiment [17], 26.1%; in [18] it was 3.05%. Moreover, the inhibition in experiment [19] amounted to 19.8%; in experiment [20], 1.86%.

With `COc1ccc2ncn(-c3cc(O[C@H](C)c4ccccc4Cl)c(C(N)=O)s3)c2c1`, the inhibition in experiment [1] is 8.71%; in [2], 2.64%; in experiment [3] it was 3.04%; in experiment [4] it was 6.54%; in [5] it was 10.9%; in experiment [6], 6.13%. Further, the inhibition was 5.73% in [7]; -3.68% in [8]; -2.35% in experiment [9]; -1.79% in experiment [10]; -3.45% in experiment [11]; -2.01% in experiment [12]. The inhibition in [13] stood at 0.84%; in experiment [14], 1.72%; in [15] it was 7.48%; in experiment [16], 3.02%; in [17], 24.1%; in experiment [18], 0.31%. The figures for the inhibition in [19] and in [20] were 1.16% and 8.17%, respectively.

Take `CCc1ccc(Oc2nccc(-c3c(-c4ccc(F)cc4)ncn3C3CCNCC3)n2)cc1`: the inhibition in experiment [1] was determined as 8.79%; in experiment [2], 3.67%; in experiment [3] it was 2.97%; in [4], 6.34%; in experiment [5] it was 6.93%; in [6], 10.2%. For the same compound, the inhibition in experiment [7] is 10%; in [8] it was -0.71%; in experiment [9], -0.39%; in experiment [10], 0.89%; in experiment [11], 2.45%; in experiment [12] it was 6.67%. Further, the inhibition came out at 4.84% in [13]; 3.66% in experiment [14]; 4.41% in experiment [15]; 1.24% in [16]; 0.88% in experiment [17]; 1.41% in experiment [18]. For the same compound, the results for the inhibition in [19] and in experiment [20] were 2.2% and 4.16%, respectively.

Regarding `Fc1ccc(-c2ncn(C3CCNCC3)c2-c2ccnc(Oc3ccc4c(c3)OCO4)n2)cc1`, the inhibition in experiment [1] was 12.8%; in experiment [2], 3.59%; in experiment [3], 4.19%; in experiment [4], 4.93%; in experiment [5] it was 8.59%; in experiment [6], 7.77%. Also, the inhibition in experiment [7] was 8.43%; in experiment [8], -2.94%; in [9], -4.12%; in experiment [10] it was -0.62%; in [11] it was -5.42%; in experiment [12], 2.04%. For the same compound, the inhibition in experiment [13] came to 5.37%; in [14], 7.45%; in [15], 12.3%; in experiment [16], 3.93%; in [17], 7.31%; in experiment [18], 1.16%. Further, the inhibition in experiment [19] worked out at 1.77%; in [20], 1.21%.

As to `CN(C)CCCNc1nccc(-c2c(-c3ccc(F)cc3)nn3cc(C(F)(F)F)ccc23)n1`, the inhibition in experiment [1] is 13.2%; in experiment [2] it was 3.96%; in [3] it was 5.64%; in experiment [4], 3.75%; in experiment [5], 7.77%; in experiment [6], 16.6%. Besides, the inhibition was 9.03% in [7]; 0.42% in experiment [8]; 0.14% in [9]; -3.32% in experiment [10]; -0.03% in experiment [11]; -0.2% in experiment [12]. Besides, the inhibition turned out to be 1.41% in experiment [13]; 5.61% in experiment [14]; 9.58% in [15]; 1.15% in experiment [16]; 0.39% in [17]; 0.85% in [18]. In addition, the inhibition in [19] worked out at 1.33%; in experiment [20], 4.23%.

For `Cc1ccc(C(=O)NC2CCC2)cc1-c1ccc(C(=O)NCC2CC2)cc1`, the inhibition was determined as 2.67% in experiment [1]; 5.75% in [2]; 4.87% in experiment [3]; 3.25% in experiment [4]; 2.72% in [5]; 1.78% in experiment [6]. The inhibition in [7] was 4.45%; in [8] it was -2.12%; in experiment [9] it was -0.59%; in [10], -0.95%; in [11], 0.85%; in experiment [12] it was 3.37%. Also, the inhibition is 2.28% in experiment [13]; 2.59% in experiment [14]; 1.2% in experiment [15]; -0.31% in experiment [16]; -1.43% in experiment [17]; 1.04% in experiment [18]. Besides, the figures for the inhibition in experiment [19] and in experiment [20] were 1.08% and -0.6%, respectively.

A word on the inhibition: it is the drop in the measured response relative to a control, in per cent.
